# According to PubChem BioAssay AID1035 (National Center for Advancing Translational Sciences (NCATS), 2008):
# Values without a mark were called inactive. No rule for the calls is given here.
# Test: HDAC Secondary Assay for qHTS Assay for Epigenetic Modulators
# Settings: HeLa nuclear extract HDAC activity, fluorogenic substrate, 20 min; at 48 µM; hits give low values
# Source text: NIH Molecular Libraries Screening Centers Network [MLSCN] NIH Chemical Genomics Center [NCGC] MLSCN Grant: 1 X01 MH079860-01 Assay Provider: Elisabeth D. Martinez, University of Texas SW Medical Center NCGC Assay Overview: This secondary assay characterizes selected actives identified in the qHTS of the Locus Derepression (LDR) assay (PubChem AID 597). The LDR assay detects the derepression of a GFP reporter that is stably integrated in a region of the genome of murine c127i mammary cells that is presumably silenced. Compounds that cause derepression of the locus to express GFP are identified by enumerating GFP positive cells using a laser-scanning microplate cytometer. […]
# NCGC Assay Protocol Summary HeLa nuclear extracts and acetylated profluorescent substrate were incubated with vehicle, 0.5 uM TSA, or 48 uM indicated LDR compound for 20 min at ambient temperature and fluorescence was measured. Background-subtracted activity was expressed as a percent of uninhibited extract. […] For further details, see R.L. Johnson, W. Huang, A. Jadhav, C.P. Austin, J. Inglese, E.D. Martinez, A Quantitative High-Throughput Screen Identifies Potential Epigenetic Modulators of Gene Expression, Analytical Biochemistry (2007), doi: 10.1016/j.ab.2007.12.028
smiles,measurement,value
CN1CSC(=S)N(C)C1,remaining HDAC activity,102%
